# Columns and labels:
# [1] = target: Rho-associated protein kinase 2 (Homo sapiens) (UniProt O75116); details: at 1 µM
# [2] = target: Rho-associated protein kinase 2 (Homo sapiens) (UniProt O75116); details: at 10 µM
# [3] = target: Proto-oncogene tyrosine-protein kinase receptor Ret (Homo sapiens) (UniProt P07949); details: at 1 µM
# [4] = target: Proto-oncogene tyrosine-protein kinase receptor Ret (Homo sapiens) (UniProt P07949); details: at 10 µM
# [5] = target: Macrophage-stimulating protein receptor (Homo sapiens) (UniProt Q04912); details: at 1 µM
# Chain of Macrophage-stimulating protein receptor (Homo sapiens) (Q04912 25-304 limits assumed): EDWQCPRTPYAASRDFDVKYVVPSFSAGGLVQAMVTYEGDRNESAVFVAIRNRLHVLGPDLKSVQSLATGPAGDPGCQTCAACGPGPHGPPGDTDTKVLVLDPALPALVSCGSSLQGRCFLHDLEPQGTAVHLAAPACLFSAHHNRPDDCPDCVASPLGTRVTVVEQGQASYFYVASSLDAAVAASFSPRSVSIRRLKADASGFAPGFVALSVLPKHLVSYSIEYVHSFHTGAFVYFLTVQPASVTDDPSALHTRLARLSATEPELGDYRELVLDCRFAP
# Chain of Macrophage-stimulating protein receptor (Homo sapiens) (Q04912 310-1400 limits assumed): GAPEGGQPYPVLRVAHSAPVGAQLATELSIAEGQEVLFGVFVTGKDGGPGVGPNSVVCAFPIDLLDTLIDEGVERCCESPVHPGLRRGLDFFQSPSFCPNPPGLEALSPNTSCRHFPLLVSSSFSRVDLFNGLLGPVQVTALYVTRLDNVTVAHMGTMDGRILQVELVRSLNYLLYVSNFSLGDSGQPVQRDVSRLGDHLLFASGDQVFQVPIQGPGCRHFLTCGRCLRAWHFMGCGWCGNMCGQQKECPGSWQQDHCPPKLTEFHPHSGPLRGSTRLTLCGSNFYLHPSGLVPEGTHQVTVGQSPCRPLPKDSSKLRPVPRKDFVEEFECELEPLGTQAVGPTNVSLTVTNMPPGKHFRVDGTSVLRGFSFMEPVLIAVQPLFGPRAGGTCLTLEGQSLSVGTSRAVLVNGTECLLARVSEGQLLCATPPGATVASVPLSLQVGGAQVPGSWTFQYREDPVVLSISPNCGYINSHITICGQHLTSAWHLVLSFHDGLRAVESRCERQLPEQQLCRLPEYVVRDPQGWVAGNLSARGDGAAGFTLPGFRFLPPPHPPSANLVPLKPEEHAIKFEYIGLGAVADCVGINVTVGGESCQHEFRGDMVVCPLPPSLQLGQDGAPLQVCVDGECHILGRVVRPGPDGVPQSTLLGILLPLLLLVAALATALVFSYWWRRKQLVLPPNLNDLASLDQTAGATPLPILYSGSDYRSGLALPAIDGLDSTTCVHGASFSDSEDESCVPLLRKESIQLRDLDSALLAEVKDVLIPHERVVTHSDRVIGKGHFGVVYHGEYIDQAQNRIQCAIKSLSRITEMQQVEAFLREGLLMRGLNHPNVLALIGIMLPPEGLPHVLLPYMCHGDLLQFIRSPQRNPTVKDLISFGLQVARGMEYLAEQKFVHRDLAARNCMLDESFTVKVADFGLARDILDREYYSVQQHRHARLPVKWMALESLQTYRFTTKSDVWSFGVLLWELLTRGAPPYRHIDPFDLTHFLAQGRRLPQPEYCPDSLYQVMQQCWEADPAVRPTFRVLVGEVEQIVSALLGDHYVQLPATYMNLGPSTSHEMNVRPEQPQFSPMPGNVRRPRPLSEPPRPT
# [6] = target: Macrophage-stimulating protein receptor (Homo sapiens) (UniProt Q04912); details: at 10 µM
# [7] = target: Proto-oncogene tyrosine-protein kinase ROS (Homo sapiens) (UniProt P08922); details: at 1 µM
# Chain of Proto-oncogene tyrosine-protein kinase ROS (Homo sapiens) (P08922 whole entry): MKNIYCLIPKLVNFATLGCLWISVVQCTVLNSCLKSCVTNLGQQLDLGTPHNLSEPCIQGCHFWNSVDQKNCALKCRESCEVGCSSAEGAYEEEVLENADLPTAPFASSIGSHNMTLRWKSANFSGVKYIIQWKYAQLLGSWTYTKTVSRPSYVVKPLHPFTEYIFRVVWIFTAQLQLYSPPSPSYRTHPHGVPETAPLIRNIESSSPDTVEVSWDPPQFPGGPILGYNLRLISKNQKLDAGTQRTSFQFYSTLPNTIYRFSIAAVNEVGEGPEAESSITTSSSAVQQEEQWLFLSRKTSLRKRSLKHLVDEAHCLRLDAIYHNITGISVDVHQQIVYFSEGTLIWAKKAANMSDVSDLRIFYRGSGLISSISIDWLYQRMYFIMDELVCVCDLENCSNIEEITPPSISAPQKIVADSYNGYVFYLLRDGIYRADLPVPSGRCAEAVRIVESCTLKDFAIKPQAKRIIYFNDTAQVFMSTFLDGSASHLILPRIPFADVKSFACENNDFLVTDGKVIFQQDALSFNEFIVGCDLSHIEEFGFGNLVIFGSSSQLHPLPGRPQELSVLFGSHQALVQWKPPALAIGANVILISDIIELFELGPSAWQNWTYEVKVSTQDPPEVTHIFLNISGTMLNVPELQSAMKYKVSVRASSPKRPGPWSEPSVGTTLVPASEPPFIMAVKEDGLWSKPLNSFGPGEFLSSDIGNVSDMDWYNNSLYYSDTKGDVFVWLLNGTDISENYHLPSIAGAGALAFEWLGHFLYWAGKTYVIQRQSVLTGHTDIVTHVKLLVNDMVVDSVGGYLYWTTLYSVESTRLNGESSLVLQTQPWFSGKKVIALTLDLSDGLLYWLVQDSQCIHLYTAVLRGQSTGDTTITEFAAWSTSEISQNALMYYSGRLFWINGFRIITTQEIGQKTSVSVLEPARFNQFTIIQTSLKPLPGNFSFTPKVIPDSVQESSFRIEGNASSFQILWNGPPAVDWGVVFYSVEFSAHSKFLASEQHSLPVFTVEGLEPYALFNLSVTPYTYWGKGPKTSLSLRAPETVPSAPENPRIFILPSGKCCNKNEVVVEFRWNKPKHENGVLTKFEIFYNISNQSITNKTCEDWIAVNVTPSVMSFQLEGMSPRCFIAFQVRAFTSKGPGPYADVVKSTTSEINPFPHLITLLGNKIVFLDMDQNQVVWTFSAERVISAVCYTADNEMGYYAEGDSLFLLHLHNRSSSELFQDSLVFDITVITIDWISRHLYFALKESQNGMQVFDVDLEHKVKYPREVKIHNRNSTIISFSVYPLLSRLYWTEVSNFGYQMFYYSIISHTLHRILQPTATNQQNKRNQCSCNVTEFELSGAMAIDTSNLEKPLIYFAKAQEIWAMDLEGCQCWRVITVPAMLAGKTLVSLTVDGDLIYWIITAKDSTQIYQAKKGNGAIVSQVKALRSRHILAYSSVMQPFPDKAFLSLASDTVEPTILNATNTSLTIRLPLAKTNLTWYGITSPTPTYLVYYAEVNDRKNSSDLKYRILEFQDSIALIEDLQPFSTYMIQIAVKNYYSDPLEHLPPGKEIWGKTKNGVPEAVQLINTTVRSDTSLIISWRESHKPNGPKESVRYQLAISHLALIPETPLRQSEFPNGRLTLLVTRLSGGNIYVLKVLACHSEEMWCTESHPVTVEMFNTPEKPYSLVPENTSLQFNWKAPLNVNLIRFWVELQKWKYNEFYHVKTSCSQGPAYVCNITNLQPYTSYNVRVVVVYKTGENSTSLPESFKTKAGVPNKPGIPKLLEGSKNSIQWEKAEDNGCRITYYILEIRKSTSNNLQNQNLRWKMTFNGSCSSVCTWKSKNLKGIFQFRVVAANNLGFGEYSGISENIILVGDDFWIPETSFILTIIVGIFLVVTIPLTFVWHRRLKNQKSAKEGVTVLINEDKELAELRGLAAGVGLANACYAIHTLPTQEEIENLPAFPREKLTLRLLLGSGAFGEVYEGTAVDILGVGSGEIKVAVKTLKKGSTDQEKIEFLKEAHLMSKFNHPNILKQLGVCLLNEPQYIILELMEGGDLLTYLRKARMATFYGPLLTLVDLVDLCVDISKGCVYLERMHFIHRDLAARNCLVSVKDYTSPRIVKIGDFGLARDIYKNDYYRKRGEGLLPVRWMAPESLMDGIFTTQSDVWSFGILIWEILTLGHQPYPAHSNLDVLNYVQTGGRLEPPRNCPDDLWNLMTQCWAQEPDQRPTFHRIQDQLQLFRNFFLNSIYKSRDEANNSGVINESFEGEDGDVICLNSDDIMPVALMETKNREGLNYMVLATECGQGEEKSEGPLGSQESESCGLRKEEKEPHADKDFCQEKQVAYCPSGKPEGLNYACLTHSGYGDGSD
# [8] = target: Proto-oncogene tyrosine-protein kinase ROS (Homo sapiens) (UniProt P08922); details: at 10 µM
# [9] = target: T1, Tyrosine-protein kinase receptor TYRO3 (Homo sapiens) (UniProt Q06418); details: at 1 µM
# T1 sequence (whole entry): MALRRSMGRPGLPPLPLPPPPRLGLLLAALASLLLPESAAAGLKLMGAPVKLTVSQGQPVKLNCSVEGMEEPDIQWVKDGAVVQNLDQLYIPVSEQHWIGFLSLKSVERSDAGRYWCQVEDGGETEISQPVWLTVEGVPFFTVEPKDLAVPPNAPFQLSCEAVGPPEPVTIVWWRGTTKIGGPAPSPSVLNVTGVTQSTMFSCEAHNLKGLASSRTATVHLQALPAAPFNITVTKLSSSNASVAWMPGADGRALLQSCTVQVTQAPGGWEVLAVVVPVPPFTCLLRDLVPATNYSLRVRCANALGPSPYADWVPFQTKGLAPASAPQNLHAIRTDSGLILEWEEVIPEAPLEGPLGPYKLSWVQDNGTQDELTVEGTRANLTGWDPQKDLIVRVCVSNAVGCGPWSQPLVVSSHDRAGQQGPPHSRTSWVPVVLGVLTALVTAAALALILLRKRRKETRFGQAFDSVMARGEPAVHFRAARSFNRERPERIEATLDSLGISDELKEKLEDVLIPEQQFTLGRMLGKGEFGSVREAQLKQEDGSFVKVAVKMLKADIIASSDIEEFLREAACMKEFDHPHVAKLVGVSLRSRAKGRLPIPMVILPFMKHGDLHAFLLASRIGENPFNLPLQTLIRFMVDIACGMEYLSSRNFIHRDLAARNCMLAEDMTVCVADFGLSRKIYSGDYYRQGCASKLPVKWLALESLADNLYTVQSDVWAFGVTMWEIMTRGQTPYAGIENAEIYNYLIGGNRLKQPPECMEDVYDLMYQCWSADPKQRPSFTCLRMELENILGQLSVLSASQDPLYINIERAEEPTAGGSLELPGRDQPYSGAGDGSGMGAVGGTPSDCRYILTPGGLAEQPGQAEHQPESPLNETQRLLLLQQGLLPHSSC
# [10] = target: T1, Tyrosine-protein kinase receptor TYRO3 (Homo sapiens); details: at 10 µM
# Chain of Proto-oncogene tyrosine-protein kinase receptor Ret (Homo sapiens) (P07949 whole entry): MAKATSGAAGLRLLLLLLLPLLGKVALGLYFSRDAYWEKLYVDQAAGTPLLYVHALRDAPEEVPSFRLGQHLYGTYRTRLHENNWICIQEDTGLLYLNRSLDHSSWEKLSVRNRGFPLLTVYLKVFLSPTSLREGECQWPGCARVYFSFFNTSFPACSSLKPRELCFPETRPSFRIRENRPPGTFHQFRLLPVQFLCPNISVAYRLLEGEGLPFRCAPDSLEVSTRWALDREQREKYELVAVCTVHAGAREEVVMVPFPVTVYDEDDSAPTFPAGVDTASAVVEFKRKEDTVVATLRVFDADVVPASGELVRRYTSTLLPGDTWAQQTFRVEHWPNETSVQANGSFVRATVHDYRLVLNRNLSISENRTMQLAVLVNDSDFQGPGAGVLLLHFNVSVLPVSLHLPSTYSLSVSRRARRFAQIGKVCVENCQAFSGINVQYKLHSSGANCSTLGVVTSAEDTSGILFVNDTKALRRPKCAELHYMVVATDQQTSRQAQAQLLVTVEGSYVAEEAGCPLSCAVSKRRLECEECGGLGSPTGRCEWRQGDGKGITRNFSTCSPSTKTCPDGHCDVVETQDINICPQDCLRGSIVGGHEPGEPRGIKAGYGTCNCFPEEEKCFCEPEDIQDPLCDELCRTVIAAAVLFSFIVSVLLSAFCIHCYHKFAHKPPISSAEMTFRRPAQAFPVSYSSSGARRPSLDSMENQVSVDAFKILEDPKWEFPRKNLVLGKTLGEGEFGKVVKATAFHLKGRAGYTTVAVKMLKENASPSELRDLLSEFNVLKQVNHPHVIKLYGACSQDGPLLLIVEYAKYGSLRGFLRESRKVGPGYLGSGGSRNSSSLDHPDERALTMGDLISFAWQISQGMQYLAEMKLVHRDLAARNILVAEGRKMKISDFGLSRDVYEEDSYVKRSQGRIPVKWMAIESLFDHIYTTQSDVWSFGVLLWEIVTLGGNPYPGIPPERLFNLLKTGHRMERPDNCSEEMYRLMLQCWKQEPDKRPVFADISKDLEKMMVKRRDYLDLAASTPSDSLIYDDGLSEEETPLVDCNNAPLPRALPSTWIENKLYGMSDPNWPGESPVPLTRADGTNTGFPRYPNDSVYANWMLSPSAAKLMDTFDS
SMILES,residual activity [1],residual activity [2],residual activity [3],residual activity [4],residual activity [5],residual activity [6],residual activity [7],residual activity [8],residual activity [9],residual activity [10]
O=C(CCCc1ccc(-c2ccccc2F)cc1)Nc1ccc(O)cc1,106%,96%,91%,86%,85%,92%,103%,100%,102%,102%
NC(=O)Nc1sc(-c2ccc(F)cc2)cc1C(N)=O,89%,53%,30%,1%,73%,56%,91%,94%,91%,41%
CCCCc1c(-c2ccc(O)cc2)[nH]c2nccnc12,96%,94%,45%,48%,–,–,93%,82%,100%,99%
Nc1ncnc2c1c(-c1ccc(Oc3ccccc3)cc1)cn2C1CCCC1,90%,70%,0%,-1%,92%,55%,88%,82%,59%,14%
CC(C)[C@H](CO)Nc1nc(Nc2cc(N)cc(Cl)c2)c2ncn(C(C)C)c2n1,91%,52%,83%,21%,96%,62%,–,–,84%,53%
O=C1NC(=O)c2c1c1c3ccccc3[nH]c1n1cncc21,88%,85%,59%,33%,73%,71%,97%,88%,95%,69%
O=c1cc(N2CCOCC2)oc2c1ccc1ccccc12,99%,67%,99%,107%,98%,75%,100%,99%,87%,93%
c1ccc(-c2cnc(Nc3ccc(OCCN4CCCC4)cc3)s2)cc1,110%,81%,–,37%,–,–,–,80%,–,–
O=S(=O)(c1cccc2cnccc12)N1CCCNCC1,25%,4%,53%,39%,–,–,–,–,–,123%
O=C(NC(NC(=S)Nc1ccc(F)c([N+](=O)[O-])c1)C(Cl)(Cl)Cl)C(c1ccccc1)c1ccccc1 (centres undefined),99%,102%,–,–,88%,93%,103%,94%,–,–
CC(C)c1nn(-c2c(Cl)cccc2Cl)c2nc(Cc3ccc(OCCO)cc3)[nH]c(=O)c12,98%,96%,103%,92%,88%,92%,106%,88%,103%,104%
O=C1C(Cl)=C(N2C(=O)CCC2=O)C(=O)c2ccccc21,45%,16%,102%,86%,92%,81%,101%,97%,–,–
O=C1Nc2ccc(Cl)cc2/C1=C/c1cc(Cl)c(O)c(Cl)c1,96%,65%,91%,77%,61%,57%,92%,90%,71%,57%
NC(=O)c1cccc(-c2cc(Nc3ccc(OC(F)(F)F)cc3)ncn2)c1,125%,94%,–,87%,–,–,–,–,–,–
CC(C)(C)c1nc2c3ccc(F)cc3c3c(=O)[nH]ccc3c2[nH]1,57%,58%,18%,36%,–,–,–,–,75%,–
CCCC(=O)Oc1ccc2[nH]c(C(=O)c3cc4ccccc4[nH]3)cc2c1,93%,83%,94%,–,102%,74%,86%,90%,92%,98%
CC(C)(C)n1nc(Cc2cccc3ccccc23)c2c(N)ncnc21,104%,77%,11%,1%,110%,77%,96%,94%,87%,73%
CCN1/C(=C/C(C)=O)Sc2ccc(OC)cc21,78%,73%,–,–,–,–,–,–,–,–
COc1cc2nccc(Oc3ccc(NC(=S)NC(=O)c4ccccc4C)cc3)c2cc1OC,87%,70%,75%,78%,30%,0%,79%,52%,45%,18%
COc1ccc(Cl)cc1NC(=O)Nc1cc(C)nc2ccccc12,96%,79%,93%,87%,–,–,96%,92%,–,–
COc1cc2ncnc(Nc3cccc(Cl)c3)c2cc1OC,103%,87%,39%,6%,116%,83%,100%,105%,62%,15%
Nc1ncnc2[nH]nc(Nc3ccc(F)cc3)c12,104%,91%,72%,18%,–,67%,104%,95%,104%,50%
Nc1n[nH]c2nc3ccccc3nc12,94%,84%,100%,82%,–,–,–,–,99%,100%

# Reference: ChEMBL document CHEMBL2218924, “A broad activity screen in support of a chemogenomic map for kinase signalling research and drug discovery” (Biochem J, 2013)
